Results from the supplement of paper PMC11060735.
“And” between values parts separate entries of the source, which are not always exact repeats. Identical values can stand only once. Counter-ions that a name gives are not always drawn. Hit rate of the full screen: of about 1,800 compounds, about 50 (3%) showed activity. The entries come from a sample that favours actives as a whole.

Tested on: mouse p16Ink4a+/- lung fibroblasts (INKBRITE, bleomycin-injured)
Experiment: percentage of GFP+ (p16Ink4a+) fibroblasts among all cells in well; higher = less depletion of p16Ink4a+ cells, active = 20 or less
Conditions: 1 µM; 3 days

Structure (SMILES)	percentage of GFP+
O=C(Nc1ccc(OC(F)(F)F)cc1)c1sccc1NCc1ccnc2ccccc12	30.4% (inactive)
COc1cc(Nc2nc3ccccc3nc2NS(=O)(=O)c2ccc(NC(=O)c3ccc(C)c(OC)c3)cc2)cc(OC)c1	37.4% (inactive)
CCC(=O)N1CCN(c2ccc(-n3c(=O)ccc4cnc5ccc(-c6cnc7ccccc7c6)cc5c43)cc2C(F)(F)F)CC1 [Torin 1]	46% (inactive)
Cn1c(=O)c2nc[nH]c2n(C)c1=O [Aminophylline, Theophylline]	44.7% (inactive)
CN(C)Cc1ccc(S(=O)(=O)n2ccc(/C=C/C(=O)NO)c2)cc1 [Resminostat]	37.1% (inactive)
CC(=O)Oc1cc2c(s1)CCN(C(C(=O)C1CC1)c1ccccc1F)C2 (stereo not drawn) [Prasugrel]	49.3% (inactive)
CCn1cc(C(=O)O)c(=O)c2cc(F)c(N3CCNC(C)C3)c(F)c21 (stereo not drawn) [Lomefloxacin]	44% (inactive)
C=CCNC(N)=S [Allylthiourea]	35% (inactive)
CC(C)C[C@H](NC(=O)[C@H](CCc1ccccc1)NC(=O)CN1CCOCC1)C(=O)N[C@@H](Cc1ccccc1)C(=O)N[C@@H](CC(C)C)C(=O)[C@@]1(C)CO1 [Carfilzomib]	4.67% (active)
CC(=O)O[C@H]1C[C@@H]2CC[C@@H]3[C@H](CC[C@@]4(C)[C@H]3C[C@H]([N+]3(C)CCCCC3)[C@@H]4OC(C)=O)[C@@]2(C)C[C@@H]1N1CCCCC1 [Vecuronium]	47% (inactive)
COc1cc(-c2ncn(/C=C\C(=O)OC(C)C)n2)cc(C(F)(F)F)c1	14.1% (active)
N[C@@H](CC(=O)N1CCn2c(nnc2C(F)(F)F)C1)Cc1cc(F)c(F)cc1F [Sitagliptin]	44.6% (inactive)
Cc1ccc(NC(=O)c2ccc(CN3CCN(C)CC3)cc2)cc1Nc1nc(-c2cccnc2)cs1 [Masitinib]	30.8% (inactive)
O=C(O)C[C@H](O)C[C@H](O)/C=C/c1c(C2CC2)nc2ccccc2c1-c1ccc(F)cc1 [Pitavastatin Calcium]	22.1% (inactive)
CCCSc1nc(N[C@@H]2C[C@H]2c2ccc(F)c(F)c2)c2nnn([C@@H]3C[C@H](OCCO)[C@@H](O)[C@H]3O)c2n1 [Ticagrelor]	30.8% (inactive)
Oc1ccc(/C=C/c2cc(O)cc(O)c2)cc1 [Resveratrol]	42.8% (inactive)
CC(=O)c1cc([N+](=O)[O-])c(Sc2cccc(Cl)c2Cl)s1	41.2% (inactive)
COc1ccc(-c2nc(N3CCOCC3)c3sc(CN(C)c4ncc(C(=O)NO)cn4)cc3n2)cn1 [Fimepinostat]	3.62% (active)
Nc1cccc2c1CN(C1CCC(=O)NC1=O)C2=O (stereo not drawn) [Lenalidomide]	46% (inactive)
CC(=O)C1=C(O)C=C2Oc3c(C(C)=O)c(O)c(C)c(O)c3[C@]2(C)C1=O [(+)-Usniacin]	45.5% (inactive)
CC(C)[C@H](C(=O)Nc1ccc(C(=O)NO)cc1)c1ccccc1	9.62% (active)
CC(=O)NC[C@H]1CN(c2ccc(N3CCOCC3)c(F)c2)C(=O)O1 [Linezolid]	52.5% (inactive)
COc1c(C)cnc(Cn2cnc3c(Cl)nc(N)nc32)c1C	7.81% (active)

Structure (SMILES)	percentage of GFP+
CC(=O)[C@]1(O)Cc2c(O)c3c(c(O)c2[C@@H](O[C@H]2C[C@H](N)[C@H](O)[C@H](C)O2)C1)C(=O)c1ccccc1C3=O [Idarubicin, Idarubicin Hydrochloride]	19.9% (active)
C#Cc1cccc(Nc2ncnc3cc(OCCOC)c(OCCO)cc23)c1	54.2% (inactive)
Cn1cc(/C=C/C(=O)c2cccc(F)c2)cc1/C=C/C(=O)NO	54% (inactive)
N#CC1(c2ccc(NC(=O)c3cccnc3NCc3ccncc3)cc2)CCCC1 [Apatinib]	28% (inactive)
CC(C)C[C@H](NC(=O)[C@H](Cc1ccccc1)NC(=O)c1cnccn1)B(O)O [Bortezomib]	5.29% (active)
CC(C(=O)O)c1ccc2c(c1)[nH]c1ccc(Cl)cc12 (stereo not drawn) [Carprofen]	45.4% (inactive)
CN[C@@H](C)C(=O)N[C@H](C(=O)N1CCC[C@H]1C(=O)Nc1snnc1-c1ccccc1)C1CCCCC1	21.9% (inactive)
CC1(C)CCC(C)(C)c2cc(NC(=O)c3ccc(C(=O)O)cc3)ccc21 [Tamibarotene]	28.2% (inactive)
OCc1c[nH]c2ccccc12 [Indole-3-carbinol]	47% (inactive)
CCNC(=O)c1noc(-c2cc(C(C)C)c(O)cc2O)c1-c1ccc(CN2CCOCC2)cc1 [Luminespib (NVP-AUY922)]	6.33% (active)
CN(NC(=O)CC(=O)NN(C)C(=S)c1ccccc1)C(=S)c1ccccc1 [Elesclomol]	12% (active)
COc1cc([C@@H]2c3cc4c(cc3[C@@H](O[C@@H]3O[C@@H]5CO[C@@H](c6cccs6)O[C@H]5[C@H](O)[C@H]3O)[C@H]3COC(=O)[C@H]23)OCO4)cc(OC)c1O [Teniposide]	21.1% (inactive)
Cc1cc(C2CCCCC2)n(O)c(=O)c1 [Ciclopirox]	29.6% (inactive) and 35.5% (inactive)
CC(C)c1nc(CN(C)C(=O)N[C@@H](CCN2CCOCC2)C(=O)N[C@H](CC[C@H](Cc2ccccc2)NC(=O)OCc2cncs2)Cc2ccccc2)cs1 [Cobicistat]	43.4% (inactive)
CN1CC[C@H](c2c(O)cc(O)c3c(=O)cc(-c4ccccc4Cl)oc23)[C@H](O)C1 [Flavopiridol]	4.28% (active)
CC[C@]1(O)C[C@@H]2CN(CCc3c([nH]c4ccccc34)[C@@](C(=O)OC)(c3cc4c(cc3OC)N(C)[C@@H]3C45CCN4CC=C[C@](CC)([C@H]45)[C@@H](OC(C)=O)[C@]3(O)C(=O)OC)C2)C1 (stereo partly drawn) [Vinblastine]	24.8% (inactive)
Cn1cc(C2=C(c3cn(CCCSC(=N)N)c4ccccc34)C(=O)NC2=O)c2ccccc21	58.4% (inactive)
COc1ccc2cc(-c3[nH]c(-c4ccc(S(C)=O)cc4)nc3-c3ccncc3)ccc2c1 (stereo not drawn) [Tie2 kinase inhibitor]	43.3% (inactive)
COc1ccc2[nH]c(S(=O)Cc3ncc(C)c(OC)c3C)nc2c1 (stereo not drawn) [Esomeprazole; Omeprazole]	43.4% (inactive) and 32.8% (inactive)
O=C(/C=C\n1cnc(-c2cc(C(F)(F)F)cc(C(F)(F)F)c2)n1)N1CC(F)(F)C1	24.1% (inactive)
COc1ccc(COc2ccc(Cc3cnc(N)nc3N)cc2OC)cc1	33.4% (inactive)
CC[C@H](C)[C@H]1O[C@]2(CC[C@@H]1C)C[C@@H]1C[C@@H](C/C=C(\C)[C@@H](O[C@H]3C[C@H](OC)[C@@H](O[C@H]4C[C@H](OC)[C@@H](O)[C@H](C)O4)[C@H](C)O3)[C@@H](C)/C=C/C=C3\CO[C@@H]4[C@H](O)C(C)=C[C@@H](C(=O)O1)[C@]34O)O2 [Ivermectin]	37.9% (inactive)
CC(=O)O/N=C1/C(=O)N(Cc2cc(Cl)ccc2Cl)c2ccc(Cl)cc21	51.6% (inactive)

Structure (SMILES)	percentage of GFP+
O=C(O)c1ccc2c(c1)nc(Nc1cccc(Cl)c1)c1ccncc12 [Silmitasertib]	43.8% (inactive)
Cc1c(CN2CCN(C(=O)[C@H](C)O)CC2)sc2c(N3CCOCC3)nc(-c3cnc(N)nc3)nc12	34.5% (inactive)
CN1CCc2c(c3ccccc3n2Cc2ccc(C(=O)NO)cc2)C1 [Tubastatin A HCl]	53.9% (inactive) and 45% (inactive)
CCc1cnn2c(NCc3ccc[n+]([O-])c3)cc(N3CCCC[C@H]3CCO)nc12 [Dinaciclib]	13% (active)
Cc1nc2n(c(=O)c1CCN1CCC(c3noc4cc(F)ccc34)CC1)CCCC2 [Risperidone]	42.6% (inactive)
Nc1cccc2c1C(=O)N(C1CCC(=O)NC1=O)C2=O (stereo not drawn) [Pomalidomide]	46.7% (inactive)
CN1CC[C@@H](c2c(O)cc(O)c3c(=O)cc(-c4ccccc4Cl)oc23)[C@@H]1CO	20.2% (inactive)
Cc1ccc(C(=O)Nc2ccc(CN3CCN(C)CC3)c(C(F)(F)F)c2)cc1C#Cc1cnc2cccnn12 [Ponatinib]	31.2% (inactive)
CC(C)(C#N)c1cc(Cn2cncn2)cc(C(C)(C)C#N)c1 [Anastrozole]	45.5% (inactive)
NC(=O)c1noc([C@H](CCCC2CCCCC2)CC(=O)NO)n1	47% (inactive)
N=C(N)N/N=C/c1c(Cl)cccc1Cl [Guanabenz]	49.3% (inactive)
Cn1c(=O)c(F)c(Nc2ccc(I)cc2F)c2c(=O)n(C[C@@H](O)CO)cnc21	28.4% (inactive)
O=C(c1ccccc1)c1ccc2n1CCC2C(=O)O (stereo not drawn) [Ketorolac]	38.6% (inactive)
Cc1nc(-c2ccc(OCC(C)C)c(C#N)c2)sc1C(=O)O [Febuxostat]	42.1% (inactive)
CC(C)(F)C[C@H](N[C@@H](c1ccc(-c2ccc(S(C)(=O)=O)cc2)cc1)C(F)(F)F)C(=O)NC1(C#N)CC1 [Odanacatib]	44.3% (inactive)
O=NO [Sodium Nitrite]	52.2% (inactive)
CC(C)(OCc1nn(Cc2ccccc2)c2ccccc12)C(=O)O [Bindarit]	45.3% (inactive)
OC(CC1c2ccccc2-c2cncn21)C1CCCCC1 (stereo not drawn)	43% (inactive)
CCN(c1cc(-c2ccc(CN3CCOCC3)cc2)cc(C(=O)NCc2c(C)cc(C)nc2O)c1C)C1CCOCC1	54.5% (inactive)
Cc1cc(N2CCOCC2)ccc1Nc1nc(NC2CCCCC2)c2[nH]cnc2n1	33.6% (inactive)
NC(Cc1c[nH]c2ccc(O)cc12)C(=O)O (stereo not drawn) [5-hydroxytryptophan (5-HTP)]	41.1% (inactive)
CCOC(=O)[C@H](CCc1ccccc1)N[C@H]1CS[C@H](c2cccs2)CN(CC(=O)O)C1=O [Temocapril]	45.2% (inactive)
